Our source for the outcome and AC50 values is PubChem BioAssay (EPA / NIEHS).

Activity calls are given as the source filed them. The calls were made as follows: active = hit-call score of the fitted dose curve at least 0.9, where 1 is the maximum; inactive = score below 0.9.

Settings in all cases: mRNA level, 48 h; actives raise or lower the signal
Read-out in one experiment: MYC, MYC (gene 4609)
Kind of experiment: LTEA_HepaRG_MYC: Life Technologies and Expression Analysis (LTEA) Assay for MYC using HepaRG (AID 2283518). In outline:
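Differentiated human HepaRG cells, plated 48 h then switched to serum-free induction medium, were exposed in duplicate for 48 h to 8-point half-log series up to 100 uM in 0.5% DMSO. MYC mRNA measured by qRT-PCR, normalized to ACTB/GAPDH/POLR2A.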

Read-out in experiment [1]: matrix metalloproteinase-3 (MMP3), MMP3 (gene 4314)
Kind of experiment: LTEA_HepaRG_MMP3: Life Technologies and Expression Analysis (LTEA) Assay for matrix metalloproteinase-3 (MMP3) using HepaRG (AID 2283519). Put shortly: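 Human liver HepaRG cultures received chemicals (top concentration 100 uM, 0.5% DMSO) for 48 h in duplicate. MMP3 mRNA induction or loss was then assessed via TaqMan qRT-PCR with housekeeping-gene normalisation.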

Read-out in experiment [2]: Paternally Expressed 10 (PEG10), PEG10 (gene 23089)
Kind of experiment: LTEA_HepaRG_PEG10: Life Technologies and Expression Analysis (LTEA) Assay for Paternally Expressed 10 (PEG10) using HepaRG (AID 2283520). Put shortly:
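qRT-PCR read-out: PEG10 mRNA normalised to three housekeeping genes, fitted bidirectionally against 0.5% DMSO vehicle. HepaRG cells received test chemicals for 48 h in serum-free induction medium, 8 points, top 100 uM, half-log steps.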

Read-out in experiment [3]: Protein phosphatase 2A (PPP2R4), PTPA (gene 5524)
Kind of experiment: LTEA_HepaRG_PPP2R4: Life Technologies and Expression Analysis (LTEA) Assay for Protein phosphatase 2A (PPP2R4) using HepaRG (AID 2283522). In outline:
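HepaRG, 48 h exposure, 8-pt half-log series from 100 uM, 0.5% DMSO vehicle, duplicates. Readout: PPP2R4 mRNA, Fluidigm qRT-PCR, housekeeping-normalized. Bidirectional curve fit vs DMSO baseline.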

Read-out in experiment [4]: Phosphatase and tensin (PTEN), PTEN (gene 5728)
In words: LTEA_HepaRG_PTEN: Life Technologies and Expression Analysis (LTEA) Assay for Phosphatase and tensin (PTEN) using HepaRG (AID 2283523). Put shortly: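 Expression of PTEN is quantified in the human liver line HepaRG following two days of dosing (top concentration 100 uM, half-log dilutions, 0.5% DMSO). Values derive from bidirectional curve fitting relative to DMSO controls.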

Read-out in experiment [5]: solute carrier (SLC22A1), SLC22A1 (gene 6580)
Kind of experiment: LTEA_HepaRG_SLC22A1: Life Technologies and Expression Analysis (LTEA) Assay for solute carrier (SLC22A1) using HepaRG (AID 2283524). In outline:
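Transcript induction or suppression of SLC22A1 in human HepaRG cultures is scored after 48 h chemical treatment, with DMSO (0.5%) as baseline for bidirectional fitting. Concentrations span eight half-log points topping at 100 uM.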

Read-out in experiment [6]: Pyruvate Dehydrogenase Kinase 4 (PDK4), PDK4 (gene 5166)
Kind of experiment: LTEA_HepaRG_PDK4: Life Technologies and Expression Analysis (LTEA) Assay for Pyruvate Dehydrogenase Kinase 4 (PDK4) using HepaRG (AID 2283525). Put shortly: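 Eight-point, half-log concentration series (max 100 uM, 0.5% DMSO) applied to differentiated HepaRG cells for 48 h in duplicate. Endpoint: PDK4 mRNA induction or repression by qRT-PCR against DMSO baseline.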

Read-out in experiment [7]: NAD(P)H dehydrogenase [quinone] 1 (NQO1), NQO1 (gene 1728)
Kind of experiment: LTEA_HepaRG_NQO1: Life Technologies and Expression Analysis (LTEA) Assay for NAD(P)H dehydrogenase [quinone] 1 (NQO1) using HepaRG (AID 2283526). Put shortly: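 qRT-PCR read-out (Fluidigm TaqMan), normalized to three housekeeping genes, after 48 h chemical exposure of HepaRG cells. Concentrations: eight points, top 100 uM, half-log steps, 0.5% DMSO vehicle. Gain or loss of signal fitted relative to DMSO.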

Read-out in experiment [8]: Nuclear factor erythroid 2-related factor 2 (Homo sapiens) (UniProt Q16236)
In words: LTEA_HepaRG_NFE2L2: Life Technologies and Expression Analysis (LTEA) Assay for Nuclear factor erythroid 2-related factor 2 (NFE2L2) Transcription Factor using HepaRG (AID 2283527).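 Also: TaqMan qRT-PCR transcript level normalised to ACTB GAPDH and POLR2A housekeeping genes.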 In outline: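 Human liver HepaRG line treated in duplicate for 48 h with an eight-point series topping at 100 uM. Gene expression of NFE2L2 by qRT-PCR, bidirectionally fitted against the vehicle control.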

Read-out in experiment [9]: succinate dehydrogenase complex iron sulfur subunit B (SDHB), SDHB (gene 6390)
In words: LTEA_HepaRG_SDHB: Life Technologies and Expression Analysis (LTEA) Assay for succinate dehydrogenase complex iron sulfur subunit B (SDHB) using HepaRG (AID 2283528). Put shortly: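 HepaRG cells (~100,000/well, plated 48 h) exposed in duplicate for 48 h in serum-free induction medium to 8-point half-log series from 100 uM in 0.5% DMSO; mRNA by qRT-PCR normalised to ACTB, GAPDH, POLR2A; bidirectional fit versus DMSO.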

Read-out in experiment [10]: Signal transducer and activator of transcription 3 (Homo sapiens) (UniProt P40763)
Kind of experiment: LTEA_HepaRG_STAT3: Life Technologies and Expression Analysis (LTEA) Assay for Signal transducer and activator of transcription (STAT3) using HepaRG (AID 2283529). Put shortly: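 In this transcriptional endpoint, HepaRG cultures receive test chemicals at up to 100 uM for 48 h, tested in duplicate. STAT3 mRNA is normalized to ACTB, GAPDH and POLR2A.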

Read-out in experiment [11]: solute carrier (SLCO1B1), SLCO1B1 (gene 10599)
Kind of experiment: LTEA_HepaRG_SLCO1B1: Life Technologies and Expression Analysis (LTEA) Assay for solute carrier (SLCO1B1) using HepaRG (AID 2283530). In outline: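 Differentiated human HepaRG cells, plated 48 h, switched to serum-free induction medium and exposed in duplicate for 48 h to 8 half-log concentrations (top 100 uM) in 0.5% DMSO. SLCO1B1 mRNA by TaqMan qRT-PCR, normalized to ACTB/GAPDH/POLR2A.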

Read-out in experiment [12]: Transforming Growth Factor (TGFA), TGFA (gene 7039)
Kind of experiment: LTEA_HepaRG_TGFA: Life Technologies and Expression Analysis (LTEA) Assay for Transforming Growth Factor (TGFA) using HepaRG (AID 2283532). Put shortly: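 Gene expression of TGFA was quantified by qRT-PCR after human HepaRG cells were treated for 48 h with test chemicals (eight concentrations, highest 100 uM, 0.5% DMSO). Activity in either direction was fitted relative to DMSO.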

Read-out in experiment [13]: Transforming Growth Factor (TGFB1), TGFB1 (gene 7040)
In words: LTEA_HepaRG_TGFB1: Life Technologies and Expression Analysis (LTEA) Assay for Transforming Growth Factor (TGFB1) Transporter using HepaRG (AID 2283533). Put shortly:
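Differentiated human HepaRG cells in serum-free induction medium were exposed in duplicate for 48 h to eight concentrations (top 100 uM, half-log steps, 0.5% DMSO). TGFB1 mRNA was quantified by qRT-PCR, normalized to ACTB, GAPDH, POLR2A, and fitted bidirectionally against DMSO.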

Read-out in a further experiment: TIMP1, TIMP1 (gene 7076)
Kind of experiment: LTEA_HepaRG_TIMP1: Life Technologies and Expression Analysis (LTEA) Assay for TIMP1 using HepaRG (AID 2283534).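 As to outcome: TaqMan qRT-PCR signal normalized to ACTB GAPDH and POLR2A housekeeping genes.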 In outline: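 Differentiated human HepaRG cells in serum-free induction medium were exposed 48 h to chemicals (8 half-log concentrations, top 100 uM, 0.5% DMSO). TIMP1 mRNA was quantified by TaqMan qRT-PCR, normalized to ACTB/GAPDH/POLR2A; bidirectional fit versus DMSO.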

Read-out in experiment [14]: Tumor necrosis factor receptor 1 (TNFRSF1A), TNFRSF1A (gene 7132)
Kind of experiment: LTEA_HepaRG_TNFRSF1A: Life Technologies and Expression Analysis (LTEA) Assay for Tumor necrosis factor receptor 1 (TNFRSF1A) using HepaRG (AID 2283535). In outline: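 Differentiated human HepaRG cells were exposed in duplicate for 48 h in serum-free induction medium to eight concentrations (top 100 uM, half-log steps, 0.5% DMSO). TNFRSF1A mRNA was quantified by qRT-PCR, normalized to ACTB, GAPDH and POLR2A, then fitted bidirectionally against DMSO.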

Read-out in experiment [15]: Thyroid Hormone Responsive (THRSP), THRSP (gene 7069)
In words: LTEA_HepaRG_THRSP: Life Technologies and Expression Analysis (LTEA) Assay for Thyroid Hormone Responsive (THRSP) using HepaRG (AID 2283536). In outline:
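Cell model: human HepaRG, approx. 100,000 cells/well, 0.5% DMSO vehicle. Exposure lasts 48 h; phenobarbital 1 mM serves as induction positive control. Gene expression is measured by qRT-PCR against three endogenous control genes.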

Read-out in experiment [16]: UDP glucuronosyltransferase (UGT1A1), UGT1A1 (gene 54658)
Kind of experiment: LTEA_HepaRG_UGT1A1: Life Technologies and Expression Analysis (LTEA) Assay for UDP glucuronosyltransferase (UGT1A1) using HepaRG (AID 2283538). Put shortly:
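HepaRG, 48 h chemical exposure (top 100 uM, half-log 8-pt, 0.5% DMSO vehicle), duplicate wells; qRT-PCR (TaqMan, Fluidigm array) for UGT1A1 mRNA, housekeeping-normalized; bidirectional curve fit vs DMSO baseline.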

Sequence of Nuclear factor erythroid 2-related factor 2 (Homo sapiens) (Q16236 whole entry, looked up): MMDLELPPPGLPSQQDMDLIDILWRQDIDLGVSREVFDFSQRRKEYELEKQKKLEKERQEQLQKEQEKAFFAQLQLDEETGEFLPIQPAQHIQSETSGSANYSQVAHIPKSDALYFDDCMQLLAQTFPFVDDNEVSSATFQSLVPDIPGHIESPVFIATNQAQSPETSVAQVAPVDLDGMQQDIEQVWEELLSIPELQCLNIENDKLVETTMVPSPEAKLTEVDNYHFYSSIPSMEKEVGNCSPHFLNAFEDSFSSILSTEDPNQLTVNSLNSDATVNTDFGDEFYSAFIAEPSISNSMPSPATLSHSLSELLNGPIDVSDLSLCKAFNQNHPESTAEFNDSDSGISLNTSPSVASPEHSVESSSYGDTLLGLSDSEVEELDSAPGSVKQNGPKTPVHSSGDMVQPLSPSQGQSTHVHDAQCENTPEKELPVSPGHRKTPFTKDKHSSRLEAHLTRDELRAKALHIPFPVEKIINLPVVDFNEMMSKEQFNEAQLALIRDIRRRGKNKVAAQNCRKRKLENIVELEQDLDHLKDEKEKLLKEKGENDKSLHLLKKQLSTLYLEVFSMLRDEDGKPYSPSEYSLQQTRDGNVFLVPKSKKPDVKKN
Sequence of Signal transducer and activator of transcription 3 (Homo sapiens) (P40763 whole entry, looked up): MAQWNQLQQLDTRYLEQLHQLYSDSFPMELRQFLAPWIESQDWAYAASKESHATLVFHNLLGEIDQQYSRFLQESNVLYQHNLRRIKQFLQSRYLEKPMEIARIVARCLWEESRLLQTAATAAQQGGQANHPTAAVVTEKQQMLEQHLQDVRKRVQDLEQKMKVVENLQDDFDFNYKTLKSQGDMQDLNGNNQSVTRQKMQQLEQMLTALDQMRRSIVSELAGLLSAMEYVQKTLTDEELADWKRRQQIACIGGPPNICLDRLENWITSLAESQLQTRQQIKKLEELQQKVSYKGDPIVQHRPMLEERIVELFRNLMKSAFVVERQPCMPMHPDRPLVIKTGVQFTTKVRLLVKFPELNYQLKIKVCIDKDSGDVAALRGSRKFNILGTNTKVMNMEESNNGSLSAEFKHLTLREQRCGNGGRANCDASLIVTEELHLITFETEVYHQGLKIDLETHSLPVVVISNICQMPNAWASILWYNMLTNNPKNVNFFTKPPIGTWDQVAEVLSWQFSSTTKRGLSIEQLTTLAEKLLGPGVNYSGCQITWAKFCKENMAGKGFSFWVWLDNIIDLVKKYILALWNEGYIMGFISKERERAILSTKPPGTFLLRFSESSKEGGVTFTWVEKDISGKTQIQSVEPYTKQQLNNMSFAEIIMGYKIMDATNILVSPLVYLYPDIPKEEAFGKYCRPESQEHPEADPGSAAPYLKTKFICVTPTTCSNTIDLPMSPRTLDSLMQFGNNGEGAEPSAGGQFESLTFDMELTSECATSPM

As to `Cc1ncc([C@@H](CCCCCCc2ccc3c(n2)NCCC3)CC(=O)O)cn1`, the outcome with MYC, MYC (gene 4609) is “inactive”; in [2], “inactive”; in experiment [3], “inactive”; in experiment [4], “inactive”; in experiment [5], “inactive”; in experiment [7], “inactive”. The result in [8], in experiment [9], in experiment [10], in experiment [11], in experiment [12] and in [13] was inactive. The outcome with TIMP1, TIMP1 (gene 7076) was “inactive”; in experiment [14], “inactive”; in experiment [15], “inactive”; in experiment [16] it was “inactive”. The AC50 in experiment [1] is 145 nM (active); in experiment [6], 317 nM (active).
Regarding `CCc1cccc(CC)c1N`, the outcome with MYC, MYC (gene 4609) is “inactive”; in [1], “inactive”; in experiment [2] it was “inactive”; in experiment [3] it was “inactive”; in experiment [4], “inactive”; in experiment [5], “inactive”. The outcome in experiment [6], in experiment [7], in [8], in experiment [9], in [10] and in experiment [11] was inactive. The outcome is “inactive” in experiment [12]; “inactive” in [13]; “inactive” with TIMP1, TIMP1 (gene 7076); “inactive” in experiment [14]; “inactive” in experiment [15].
For `CCCCCCCCCCCCCCCCOS(=O)(=O)O`, the outcome was “inactive” with MYC, MYC (gene 4609); “inactive” in experiment [1]; “inactive” in [2]; “inactive” in experiment [3]; “inactive” in experiment [4]; “inactive” in experiment [7]. Moreover, the compound was classed as inactive in experiment [8], in experiment [9], in [10], in experiment [11], in experiment [12] and in [13]. In addition, the result in experiment [14] and in experiment [16] was inactive. The AC50 in experiment [5] is 38600 nM (active); with TIMP1, TIMP1 (gene 7076) it was 351 nM (active); in experiment [15] it was 41100 nM (active).
